# Shown are actives, neighbours in structure and some others; about 3% of the full set was active somewhere.
# TRPM1 prom inh – inhibitors of MITF-dependent TRPM1 promoter reporter, primary screen, cell-based, SK-MEL-5, single point, luciferase; hit rate 0.83% among 330,000; SK-MEL-5 TRPM1 promoter luciferase, 24 h; AID 488899, 2010; inhibition, % at 12.5 µM;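 active = mean inhibition across replicates of 60% or more, whatever share of single replicates reaches that level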
# HIF-2a inh – HIF-2a reporter inhibitors, primary screen, luminescence, 786-0 RCC cells; 786-0 RCC cells HIF-2a reporter, luciferase luminescence, overnight; inhibition, % at 18.8 µM; hit rate 0.72% among 360,000; AID 624352, 2012;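 active = inhibition of the luminescence signal of 40% or more relative to plate controls, in a single-dose primary screen at 18.75 µM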
# CF NFkB inh – inhibitors of PAF-induced NF-kB signaling, primary screen, cell-based, GFP fluorescence, uHTS | AID 588850, 2011 | KKLEB NF-kB-GFP reporter, GFP fluorescence overnight | hit rate 0.86% among 360,000 | inhibition, % at 5 µM;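 active = at least 50% inhibition at 5 µM, scaled per plate between neutral and stimulator controls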;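 note: PAF is a Pseudomonas aeruginosa culture filtrate used as stimulus; plate controls were PAF-stimulated DMSO wells for no effect and unstimulated DMSO wells for full effect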
# ABHD5-PLIN5 inh – ABHD5-PLIN5 interaction inhibitors, primary screen, cell lysate, split luciferase complementation, luminescence; hit rate 0.78% among 360,000; Perilipin-5 (Homo sapiens) + 1-acylglycerol-3-phosphate O-acyltransferase ABHD5 (Homo …; Split G. princeps luciferase complementation, 4 h; inhibition, % at 4 µM; AID 602281, 2012;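 active = inhibition above the mean inhibition across every tested compound plus 3 SD, cut at about 22% in these data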;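 note: 0% = DMSO only wells and the 100% control is not disclosed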
# KKLEB cytotox – cytotoxicity in KKLEB CF airway cells, primary screen, cytotoxicity control for CF NF-kB inhibitor project, cell-based, uHTS, fluorescence assay plates. KKLEB CF airway cells viability, ATPlite luminescence, overnight; hits give low values; cells stimulated with P. aeruginosa culture filtrate. activity change (cytotoxicity), % at 5 µM. hit rate 0.36% among 360,000. AID 602141, 2011;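 active = corrected activity change at or below -50% at 5 µM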
# Peg3 prom inh – Peg3 promoter-driven luciferase inhibitors, primary screen, cell-based, HeLa, luciferase luminescence; HeLa PEG-Prom luciferase reporter, overnight; inhibition, % at 20 µM; hit rate 1.7% among 360,000; AID 588405, 2011;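 active = inhibition of at least 50% at 20 µM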
# An asterisk follows results filed as active; ? = inconclusive; / = not tested or not shown.
SMILES,TRPM1 prom inh,HIF-2a inh,CF NFkB inh,ABHD5-PLIN5 inh,KKLEB cytotox,Peg3 prom inh
O=C1/C(=C/c2cccc(Br)c2)SC(=S)N1CCC(=O)N(CCO)c1ccccc1,-16.3,32.1,25.1,1.3,12.1,56.0*
NCCc1nnc(SCc2c(Cl)cccc2Cl)o1,-5.4,17.4,-9.4,-1.3,-1.1,4.0
CCCCCCCCNCCS(=O)(=O)NCc1ccccc1,-2.7,-6.7,6.5,-1.5,-28.6,64.2*
O=C(CCC(=O)Nc1ccccc1Cl)NNC(=O)NC1CCCCC1,-4.2,3.2,-1.0,5.9,8.6,21.2
C[C@@H]1CN([C@@H](C)CO)C(=O)c2cccc(NC(=O)Nc3ccc4c(c3)OCO4)c2O[C@H]1CN(C)S(=O)(=O)c1cn(C)cn1,-10.8,-2.2,-22.6,-8.3,8.6,13.5
O=C(CSc1ccccc1)Nc1ccc2c(c1)C(=O)NC2=O,2.2,-12.5,15.9,8.4,5.6,-1.1
CCOc1cc(N2CCOCC2)c(OCC)cc1NC(=O)c1cc(-c2ccco2)nc2ccccc12,16.9,-6.2,98.8*,-5.2,-39.1,49.5
CSCCC(NC(=O)COc1ccccc1)C(=O)N1CCN(C(C)=O)CC1 (stereo unspecified),-5.0,8.0,-1.8,6.9,0.3,-3.2
ClC(Cl)(Cl)c1nc2ccccc2n2nncc12,39.2,32.4,11.0,0.1,-9.1,79.2*
CSc1ccc(COC(=O)c2cc([N+](=O)[O-])ccc2N2CCOCC2)cc1,67.1*,39.2,35.0,0.7,-24.5,-9.8
COc1ccccc1-n1c(=O)c(C#N)c(-c2ccc([N+](=O)[O-])cc2)c2cc(C(=O)c3ccccc3O)cnc21,35.1,14.2,-6.2,1.1,15.2,21.8
O=C(O)/C=C/C(=O)Nc1ccc(Oc2ccccc2)cc1,-14.5,11.9,3.9,5.0,2.3,6.2
COc1ccc(S(=O)(=O)N2CCCCCC2)cc1C(=O)OCc1cccc(OC)c1OC,0.4,0.6,22.3,3.9,-6.8,50.8*
Cn1cc([N+](=O)[O-])c(C(=O)Nc2ccn(Cc3c(F)c(F)cc(F)c3F)n2)n1,13.0,-74.0,12.0,-2.5,3.5,55.9*
C=CCC[C@H](Cc1ccc(F)cc1)C(=O)OC[C@H](Cc1c[nH]c2ccccc12)NC(=O)[C@@H](CC=C)CC(=O)N[C@@H](CO)Cc1ccccc1,75.0*,-2.1,40.0,-3.5,-34.9,35.0
Fc1cccc(-c2nnn3c2nc(Cl)c2ccccc23)c1,10.2,-207.8,25.6,-1.3,0.4,106.7*
CCCCN1/C(=C/c2ccc3ccccc3[n+]2CC)Sc2ccccc21,69.1*,-33.4,-151.1,9.0,3.6,48.1
CCOc1ccc(-n2c(-c3ccc(Br)cc3)c[n+]3c2CCCCC3)cc1,62.9*,2.4,0.2,8.6,-7.1,7.9
CC1(C)Cc2c(sc(NC(=O)c3ccc4ncsc4c3)c2C(N)=O)C(C)(C)N1,78.1*,-54.4,5.7,5.6,-22.5,22.0
C[C@@H]1CN([C@H](C)CO)C(=O)c2cc(C#CC3CC3)cnc2O[C@H]1CN(C)S(C)(=O)=O,/,1.6,1.1,-2.7,0.8,8.8
Oc1ccc(-c2csc(Nc3ccc4c(c3)OCO4)n2)c(O)c1,-48.6,-310.6,-41.3,-19.1,1.6,-316.2
NC(=O)CC(NC(=O)Cc1ccc(Br)cc1)c1ccc(N2CCc3ccccc3C2)c([N+](=O)[O-])c1 (stereo unspecified),1.5,6.7,3.5,-2.0,-2.8,3.6
Cc1sc(NC(=S)NC(=O)CCc2ccccc2)c(C(N)=O)c1C,27.2,-6.7,50.5*,-2.1,-27.7,-1.6
Cc1cccn2c(=O)c(C(=O)NCCCN3CC(C)CC(C)C3)c(O)nc12 (stereo unspecified),1.5,0.0,4.7,-7.4,0.0,2.4
COCCN1CCN(C(=O)c2cc(COc3cncc(Cl)c3)on2)CC1,6.6,11.7,32.4,2.0,-22.1,5.0
SMILES,TRPM1 prom inh,HIF-2a inh,CF NFkB inh,ABHD5-PLIN5 inh,KKLEB cytotox,Peg3 prom inh
CCOC(=O)c1cnc2ccc(C)cc2c1Nc1ccc(N2CCOCC2)cc1,15.6,7.6,-1.6,7.7,-6.4,78.6*
COc1ccccc1N1CCN(S(=O)(=O)CCNC(=O)c2cccs2)CC1,/,-1.9,-25.9,-2.2,8.4,-7.5
Nc1ccc(Oc2ccccc2-c2ccccc2)cc1,66.2*,91.0*,0.2,-5.1,6.1,49.2
COc1ccc(/C=C/c2ccc3cccc(O)c3n2)c(OC)c1OC,-19.1,-187.0,-26.8,-12.1,-15.3,85.8*
O=C(Nc1ccc(Br)cc1)C1OCCc2ccccc21 (stereo unspecified),-5.7,-145.9,2.5,-7.7,-4.1,-79.4
CSc1cccc(N=C2C(=O)Nc3ccccc32)c1,5.9,11.2,9.1,-3.0,3.0,17.0
C(=C\c1ccc2ccccc2n1)/c1ccccc1,58.2,-3.0,-26.0,-11.3,-43.3,-4.4
CN(C(=O)COC(=O)c1ccc(Br)c([N+](=O)[O-])c1)c1c(N)n(Cc2ccccc2)c(=O)[nH]c1=O,6.7,8.4,-6.2,-3.5,20.5,-14.1
CC1NC(=O)c2cccnc2-n2c1nc1cc(F)c(F)cc1c2=O (stereo unspecified),/,20.4,21.5,8.1,-7.8,2.7
c1ccc(-c2oc3ncnc(NCCCn4ccnc4)c3c2-c2ccccc2)cc1,7.7,-9.3,17.9,13.9,-19.8,29.0
COc1cc(C(=O)NC2CCN(C)CC2)ccc1Nc1ncc2c(n1)N(C1CCCCC1)CCC(=O)N2C,?,-36.8,-101.4,6.4,-26.2,90.7*
N=C1S/C(=C\c2ccc(-c3cccc(Cl)c3)o2)C(=O)N1c1nccs1,48.3,1.1,-59.3,-2.1,11.7,104.5*
CCCc1ccc(C(C)NC(=S)NCc2ccc(F)cc2)cc1 (stereo unspecified),10.3,17.1,-9.7,-9.3,2.7,31.9
C=CCN(c1ccc(C(=O)NCCSc2ccccc2)cc1)S(C)(=O)=O,-31.0,-147.6,11.2,2.2,-2.9,-98.3
COc1cc(OC)cc(C(=O)Oc2c(CN3CCOCC3)cc(Cl)c3cccnc23)c1,0.7,16.9,-2.6,-5.4,6.5,10.1
O=C(O)c1cc([N+](=O)[O-])ccc1NCc1ccccn1,-0.8,-15.6,-8.2,-7.1,4.8,-2.4
CCCCCc1ccc(-c2ccc(/C=C/C(=O)O)cc2)nc1,9.7,74.5*,13.7,7.1,-1.8,1.9

# Screening data as filed in PubChem BioAssay.
